High-throughput results (PubChem BioAssay)
In the library only some 7.7% were active in any assay of this set; here they are far more common.
RE007 growth inh: less growth of the S. pombe RE007 Vpr strain | AID 651644 | Potency, µM (series often up to 92.2 µM), hits mostly inhibitors | S. pombe RE007 Vpr strain, BacTiter-Glo ATP luminescence, 24 h | hit rate 0.21% among 360,000; active = well fitted falling curve with a large enough effect; inconclusive = small, poorly fitted or top-dose-only effect; inactive = no such curve, though single readings can be large or run the other way; also: nearly all actives have a fitted effect of over 50% in size
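Fission yeast strain RE007, carrying one chromosomally integrated HIV-1 vpr copy, was seeded at OD 0.01 in PMG+AL medium with 23 nL pinned compound. After 24 h at 30 °C and 99% humidity, viability was read by BacTiter-Glo luminescence.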
HCMV inh: inhibitors of human cytomegalovirus; activity change, negative = inhibition, % at 57.5 µM; HFF cells, HCMV-luciferase reporter, 72 h; stronger effect = lower value; hit rate 4.5% among 410,000; in the data active = activity change below about -60%; inconclusive = no clear call, values can overlap the other calls; inactive = above about -39%
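Cell-based, HFFs, 1000 cells/well, 16 h 37C; cpds in DMSO + HCMV-luc, MOI 1 PFU/cell; 72 h 37C; OneGlo luminescence after 5 min RT; norm. to buffer vs Salinomycin 10uM.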
Sm TGR inh: S. mansoni TGR enzyme inhibition; Q962Y6; purified TGR, DTNB reduction, TNB absorbance 405 nm; Potency, µM (titrated, usually from 114 µM), actives largely listed as inhibitors; hit rate 3% among 360,000; AID 485364; also: nearly all actives have a fitted effect of over 60% in size
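TGR 20 nM + NADPH 100 uM (dispensed conc.), cpd preinc 15 min RT; start with NADPH (500 uM addition) then DTNB (15 mM addition). Kinetic TNB absorbance, 405 nm filter. Four-parameter Hill fit across titration.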
FMDV inh: antivirals against foot and mouth disease virus. hit rate 1.2% among 410,000. Potency, µM (top dose mostly 57.9 µM), most hits filed as inhibitors. FMDV antiviral cell-based qHTS; calls by dose curve; tested in HEK293T cells; also: read-out not given here; nearly all actives have a fitted effect of over 45% in size
Tb PYK inh: T. brucei pyruvate kinase inhibition | Q57TT1 | TbPYK enzyme, Kinase-Glo Plus ATP luminescence, 45 min | Potency, µM (top dose mostly 76.8 µM), usual class: inhibitors | hit rate 0.12% among 410,000 | AID 624173; also: nearly all actives have a fitted effect of over 50% in size
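Luminescent Kinase-Glo Plus end-point after 45 min room-temperature reaction of T. brucei pyruvate kinase started with 130 uM ADP (final). Buffer TEA 50 mM pH 7.2 with KCl, MgCl2, BSA, Tween-20; titration-based qHTS with fitted concentration-effect curves.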
FBPA Giardia inh: Giardia lamblia aldolase inhibition. purified Giardia FBPA. Potency, µM (top dose mostly 59.6 µM), usual class: inhibitors. A8B2U2. hit rate 0.71% among 290,000. AID 2451; also: nearly all actives have a fitted effect of over 55% in size
Target sequence (A8B2U2 whole entry, looked up): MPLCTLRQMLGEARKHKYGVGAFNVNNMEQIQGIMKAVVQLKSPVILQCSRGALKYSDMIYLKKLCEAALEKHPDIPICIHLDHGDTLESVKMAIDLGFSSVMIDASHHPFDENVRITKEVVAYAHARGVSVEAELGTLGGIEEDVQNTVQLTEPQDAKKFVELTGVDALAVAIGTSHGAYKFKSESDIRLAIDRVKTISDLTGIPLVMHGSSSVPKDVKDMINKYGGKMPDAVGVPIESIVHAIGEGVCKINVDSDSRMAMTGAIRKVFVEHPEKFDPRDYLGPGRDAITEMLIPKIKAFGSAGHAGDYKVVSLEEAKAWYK
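Giardia FBPA (40 nM reagent) was preincubated 10 min at RT with compound (up to 57.5 uM final), then substrate plus GAPDH/TPI/NAD/arsenate coupling system with diaphorase/resazurin was added; resorufin fluorescence (525/598 nm) was read after 20 min.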
Numbers stand for hits; [ ] = another dose, or the depositor's remark. Unless noted, calls follow the shape of the dose curve; as a rule, active = well fitted curve in the direction sought with a large enough effect; inconclusive = small, poorly fitted or top-dose-only effect, or another doubt; inactive = no such curve, though single readings can be large; an effect the other way counts as inactive or inconclusive.

How did Oc1ccc(/C=N/Nc2ccc(Cl)nn2)c(O)c1O do in these assays?
HCMV inh: inactive; Sm TGR inh: 14µM; FMDV inh: inconclusive; Tb PYK inh: inactive; FBPA Giardia inh: inconclusive

How did CC(C)(C)N1C(=O)[C@@H]2[C@H]3C(=CC[C@H]2C1=O)C(=O)[C@H]1O[C@H]1[C@H]3O do in these assays?
FBPA Giardia inh: inactive[12.9 µM]

How did Oc1ccc(Nc2nc(NCC3CCCO3)c3ccccc3n2)cc1 (configuration not stated) do in these assays?
RE007 growth inh: inactive; HCMV inh: inactive; Sm TGR inh: inactive; FMDV inh: inactive; Tb PYK inh: inactive; FBPA Giardia inh: inactive

Results for O=C(Nc1ccc2c(c1)OCCO2)c1[nH]c(C(F)(F)F)nc1-c1ccccc1 ?
RE007 growth inh: inactive; HCMV inh: -74; FMDV inh: inactive; Tb PYK inh: inactive

How did O=C(CCN1C(=O)c2ccccc2C1=O)C1=NN[C@@H]2C(=O)N(c3ccc4c(c3)OCO4)C(=O)[C@H]12 do in these assays?
RE007 growth inh: inactive; HCMV inh: inactive; Sm TGR inh: 25µM; FMDV inh: inactive; Tb PYK inh: inactive; FBPA Giardia inh: inactive

What do the screens show for `COc1ccc(-c2ccc(CCC(=O)O)o2)cc1`?
RE007 growth inh: inactive; HCMV inh: inactive; Sm TGR inh: 2.8µM; FMDV inh: inactive; Tb PYK inh: inconclusive; FBPA Giardia inh: inactive

What do the screens show for `COc1cc(C(O)c2nc(C(=O)NCCN(C)C)cs2)cc(OC)c1OC` (configuration not stated)?
HCMV inh: inactive

What do the screens show for `COc1cc(OC)cc(-c2c(C#Cc3ccsc3)c3cc(-c4ccc(C(N)=O)cc4)ccc3n2C)c1`?
RE007 growth inh: inactive; HCMV inh: inactive; Sm TGR inh: 28µM; FMDV inh: inactive; Tb PYK inh: inactive

How did Cc1ccc(N2C(=O)CC(Sc3cccs3)C2=O)cc1 (configuration not stated) do in these assays?
RE007 growth inh: inconclusive; HCMV inh: inactive; Sm TGR inh: 7.08µM; FMDV inh: inactive; Tb PYK inh: inactive; FBPA Giardia inh: inactive

Results for CCc1ccccc1N1C(=O)N(Cc2ccc(C#N)cc2)c2ccccc2S1(=O)=O ?
HCMV inh: inactive; Sm TGR inh: inactive; FMDV inh: inactive; Tb PYK inh: inactive

What do the screens show for `CC1(OC(=O)CCc2ccccc2)C(=O)C=C2C=C(C3CC3)OC=C2C1=O` (configuration not stated)?
FBPA Giardia inh: inactive

What do the screens show for `CCn1c2ccccc2c2cc([N+](=O)[O-])ccc21`?
RE007 growth inh: inactive; HCMV inh: inactive; Sm TGR inh: inactive; FMDV inh: inactive; Tb PYK inh: inactive; FBPA Giardia inh: inactive

Results for CN(CCc1ccccc1)C(=O)c1ccc(NC(=O)Cc2ccc(NC(=O)C3CCN(C(=O)C4CC4)CC3)cc2)cc1 ?
RE007 growth inh: inactive; HCMV inh: inconclusive; FMDV inh: inactive; Tb PYK inh: inactive

What do the screens show for `Cn1c(NC(=O)C[n+]2cc(-c3ccc(Cl)c(Cl)c3)n3c2CCC3)cc(=O)n(C)c1=O`?
RE007 growth inh: 32µM; HCMV inh: inactive; Sm TGR inh: inactive; FMDV inh: inactive; Tb PYK inh: inactive; FBPA Giardia inh: inactive

How did CC(=O)c1[nH]c(C)c(C(=O)NCc2ccc(Cl)cc2)c1C do in these assays?
HCMV inh: -94; Sm TGR inh: inactive; FMDV inh: inconclusive; Tb PYK inh: inactive

What do the screens show for `COc1ccc(C(=O)CC2(O)C(=O)N(Cc3cccc(C(F)(F)F)c3)c3ccccc32)cc1` (configuration not stated)?
HCMV inh: inactive; Sm TGR inh: inactive; FMDV inh: inconclusive; Tb PYK inh: inactive

What do the screens show for `CCCN1CCN(CCCNC(=O)C(CC)n2nc(C)c3sc4ccccc4c3c2=O)CC1` (configuration not stated)?
RE007 growth inh: inactive; HCMV inh: inconclusive; Sm TGR inh: inactive; FMDV inh: inactive; Tb PYK inh: inactive

Results for CCc1nn(CC(=O)NCCCN(Cc2ccccc2)C(C)C)c(=O)c2cc3sccc3n12 ?
RE007 growth inh: inactive; HCMV inh: -63; Sm TGR inh: inactive; FMDV inh: inactive; Tb PYK inh: inactive; FBPA Giardia inh: inactive

What do the screens show for `CN(C)S(=O)(=O)c1ccc(NC(=O)CN2CCCCCC2)cc1`?
RE007 growth inh: inactive; HCMV inh: inactive; Sm TGR inh: inactive; FMDV inh: inactive; Tb PYK inh: inactive; FBPA Giardia inh: inactive

What do the screens show for `CN(CCc1ccccc1)C(=O)c1ccc(NC(=O)Cc2ccc(NC(=O)C3CCN(C(=O)C4CCCC4)CC3)cc2)cc1`?
RE007 growth inh: inactive; HCMV inh: -70.9; FMDV inh: inconclusive; Tb PYK inh: inactive

How did Cc1oc(-c2ccc(Cl)cc2)nc1CS(=O)CC(=O)NCCCN(C)C1CCCCC1 (configuration not stated) do in these assays?
RE007 growth inh: inactive; HCMV inh: -70; Sm TGR inh: inactive; FMDV inh: inconclusive; Tb PYK inh: inactive; FBPA Giardia inh: inactive

How did CN(Cc1nccn1C)C(=O)c1cc(COc2ccc3ncccc3c2)on1 do in these assays?
RE007 growth inh: inactive; HCMV inh: inactive; Sm TGR inh: inactive; FMDV inh: inconclusive; Tb PYK inh: inactive; FBPA Giardia inh: inactive

How did CC1CCCN(Cc2cccc(Oc3ccccc3)c2)C1 (configuration not stated) do in these assays?
RE007 growth inh: inactive; HCMV inh: -98; Sm TGR inh: inactive; Tb PYK inh: inactive; FBPA Giardia inh: inactive

How did COc1ccc(CC(N)C(=O)NC2C(CO)OC(n3cnc4c(N(C)C)ncnc43)C2O)cc1 (configuration not stated) do in these assays?
Tb PYK inh: inactive; FBPA Giardia inh: inactive

Results for COCCCn1c(=N)c(C(=O)NC2CCCCC2)cc2c(=O)n3cc(C)ccc3nc21 ?
HCMV inh: inconclusive; Sm TGR inh: inactive; FMDV inh: inactive; Tb PYK inh: inactive

How did CC(=O)Nc1ccc(NS(=O)(=O)c2c(C(=O)N3CCC(C)CC3)c(C)n(C)c2C)cc1 do in these assays?
HCMV inh: inconclusive; Sm TGR inh: inactive; FMDV inh: inactive; Tb PYK inh: inactive

What do the screens show for `CC(C)SCCCOc1ccc(C(C)(C)C)cc1`?
RE007 growth inh: inactive; HCMV inh: -86; Sm TGR inh: inactive; FMDV inh: inactive; Tb PYK inh: inactive; FBPA Giardia inh: inactive

What do the screens show for `CC(=O)Nc1cccc2c1Cc1cc([N+](=O)[O-])ccc1-2`?
RE007 growth inh: inactive; HCMV inh: -98; FMDV inh: inactive; Tb PYK inh: inactive

Results for CCCc1cc2c(=O)c(-c3cscn3)c(C(=O)OCC)oc2cc1O ?
RE007 growth inh: inactive; HCMV inh: inactive; Sm TGR inh: inactive; FMDV inh: inactive; Tb PYK inh: inactive; FBPA Giardia inh: inactive

How did CCNc1ncc2nc(C)c(=O)n(CCOC)c2n1 do in these assays?
FMDV inh: inactive; FBPA Giardia inh: inactive
